The record followed here is PubChem BioAssay (NCI).

About 83,000 compounds went through this panel and 20% of them were active in at least one assay; those are over-represented in the sample as a whole.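 Cells were grown in 96-well plates and exposed to the test compound at a single concentration for 48 hours; results are reported as percent growth, with values below 10 considered active.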 A number with no mark means an inactive call. The source made the active and inactive calls.

The assay has as its system K-562 leukemia. As to the kind of experiment: NCI-60 one-dose screen, 48 h (100 = growth as untreated, 0 = no growth, -100 = all killed). Particulars: 10 µM unless noted.
Take `COc1cc2c(=O)n(C3CCCCCCC3)c3c4cc[nH]c4ncc3c2cc1OC`: the growth is 8.73% (active).

Consider `C1CCC([PH+](C2CCCCC2)C2CCCCC2[PH+](C2CCCCC2)C2CCCCC2)CC1.[Au].[CH-]1CCCCC1CC1CCCC[N-]1` (configuration not stated), for which the growth was 3.54% (active).

On to `CCCCN1CCCC[C@@H]1C(=O)N[C@H](C(=O)N(C)[C@H](C[C@@H](OC(C)=O)c1nc(C(=O)NC2CCC(C(=O)OC)CC2)cs1)C(C)C)C(C)C` (some centres not stated), for which the growth was 9.52% (active).

For `CS(=O)(=O)CCN1CC2CCCC(C2)C1`, the growth was 113%.

Consider `COC(=O)[C@@H](C)C[C@H](Cc1ccccc1)NC(=O)c1nc([C@@H](C[C@H](C(C)C)N(C)C(=O)[C@@H](NC(=O)[C@H]2CCCCN2C)C(C)C)OC(C)=O)sc1C(C)C`, for which the growth is 7.38% (active).

With `C=CC[Se]C(=O)c1ccccc1OC(C)=O`, the growth is 46.8%.

With `CC(C)[C@@H]1NC(=O)[C@]2(C)CSC(=N2)c2csc(n2)CNC(=O)C[C@@H](/C=C/CCS)OC1=O`, the growth was 8.34% (active).

As for `Clc1cccc(Cl)c1Cl`, the growth is 84.9%.

Regarding `O=C(CC1(O)C(=O)Nc2ccc(Cl)cc21)c1ccc(C(=O)NCC2CCC3(CC2)OOC2(CCCCC2)OO3)cc1` (configuration not stated), the growth was -56.9% (active).

Turning to `COc1ccc(C(O)(C(=O)O)c2ccc(OC)cc2)cc1`, the growth is 87.8%.

On to `CCn1c2ccccc2c2cc(C(=O)c3ccc(C)c4ccccc34)ccc21`, for which the growth was 4.51% (active).

Take `COC(=O)[C@]12CCC(C)(C)C[C@H]1[C@H]1C(=O)C[C@@H]3[C@@]4(C)C[C@@]5(CC(C)(C)[C@@H]4CC[C@@]3(C)[C@]1(C)CC2)OO[C@@](C)(C(F)(F)F)O5`: the growth was 88.3%.

On to `CC[C@]12C=CCN3CC[C@@]4(c5ccc(OC)cc5N(C)[C@H]4[C@@](O)(C(=O)OC)[C@@H]1OC(=O)CCCC[P+](c1ccccc1)(c1ccccc1)c1ccccc1)[C@@H]32`, for which the growth is 21.7%.

Take `CCCCCCCCOC(=O)CCN1CC1`: the growth is 119%.

In the case of `CC1[C@H](C)OC(=O)CC(O)CC(O)CC(O)CCC(O)C(O)C[C@]2(O)CC(O)C(C(=O)O)C(CC(OC3O[C@H](C)[C@@H](O)[C@H](N)[C@@H]3O)/C=C/C=C/C=C/C=C/CC/C=C/C=C/[C@H](C)[C@H]1O)O2` (some centres not stated), the growth is 111%.

Regarding `c1cc2c(c3c1CCNC3)OCO2`, the growth was 106%.

Turning to `Cc1ccc(N2COOC3(OOC2)C2CC4CC(C2)CC3C4)cc1`, the growth is 72.6%.

In the case of `O=C(CC1(O)C(=O)N(Cc2ccccc2)c2ccc(Br)cc21)c1ccc(C(=O)NCC2CCC3(CC2)OOC2(CCCCC2)OO3)cc1` (configuration not stated), the growth is -5.58% (active).

In the case of `C[C@@H]1C[C@@]2(C)[C@@H](CC[C@@H]3[C@@H]2CC[C@]2(C)C(=O)CC[C@@H]32)CC1=O`, the growth is 93.1%.

With `CCN(CC)c1ccc2c(c1)OC(N)=C(C#N)C2c1cc(OC)c2c(c1)OCO2` (configuration not stated), the growth was 17.5%.

`O=P(Oc1ccc(Cl)cc1)(N1CC1)N1CC1`: the growth is 85.3%.

Regarding `O=[N+]([O-])c1cc(I)cc([N+](=O)[O-])c1`, the growth was 97.9%.

On to `CC(=O)O[C@H](C[C@H](C(C)C)N(C)C(=O)[C@@H](NC(=O)[C@H]1CCCCN1C)C(C)(C)C)c1nc(C(=O)N[C@@H](Cc2ccccc2)C[C@H](C)C(=O)O)cs1`, for which the growth was 5.51% (active).

In the case of `CC[C@H](C)[C@H](NC(=O)[C@H]1CCCCN1C)C(=O)N(C)[C@H](C[C@@H](O)c1nc(C(=O)N[C@@H](Cc2ccccc2)C[C@H](C)C(=O)O)cs1)C(C)C`, the growth was 42.1%.

With `CN1CCC(O)(c2ccc(F)cc2)C(C(=O)c2ccc(F)cc2)C1` (configuration not stated), the growth was 99.1%.

As for `O=C1NC(=O)C(=Cc2cccn2CCCCCn2c3ccccc3c(=O)c3ccccc32)C(=O)N1`, the growth is 89.1%.

In the case of `COC(=O)[C@@H](C[C@H](Cc1ccccc1)NC(=O)c1csc([C@@H](C[C@H](C(C)C)N(C)C(=O)[C@@H](NC(=O)[C@H]2CCCCN2C)C(C)C)OC(C)=O)n1)NC(=O)OCc1ccccc1`, the growth was 2.99% [9.5 µM] (active).

In the case of `CN(C)CCCOc1ccc2c(c1)c(C(=O)C(=O)NCCO)cn2Cc1ccccc1`, the growth is 106%.

With `COc1cc(C=Nc2cc(Cl)cc(Cl)c2)ccc1N(CCCl)CCCl`, the growth was 84.6%.

On to `CCOC(=O)N[C@H]1CCc2c(Br)c(OC)c(OC)c(OC)c2-c2ccc(SC)c(=O)cc21`, for which the growth was 5.89% (active).

As to `C/C(CC(C)(C)N1CC1)=N\NC(=O)Nc1cccc2ccccc12`, the growth is 78.2%.

With `C[C@]12CCc3sc(-c4ccccc4O)nc3C1=CC[C@@H]1[C@@H]2CC[C@]2(C)C(=O)CC[C@@H]12`, the growth was 95.8%.

On to `CC[C@H](C)[C@H](NC(=O)[C@H]1CCCCN1C)C(=O)N(C)[C@H](CC(=O)c1nc(C(=O)N[C@@H](Cc2ccccc2)C[C@H](C)C(=O)O)cs1)C(C)C`, for which the growth is 32.2%.

For `COc1cccc(/C=C/[N+](=O)[O-])c1`, the growth is 7.02% (active).

Regarding `O=C1CC2(CC3(Cl)C(Cl)=C(Cl)C2(Cl)C3(Cl)Cl)C(=O)O1` (configuration not stated), the growth was 97.9%.

As for `CC12CCC3C(CCC4=CC(=O)CCC43CF)C1CCC2=O` (configuration not stated), the growth was 93.5%.

For the compound `Nc1ccc(-c2nc3cc(F)ccc3[se]2)cc1F`, the growth is 93%.
